# From PubChem BioAssay (Tox21)
# “And” between values parts separate entries of the source, which are not always exact repeats. Equal entries are not always repeated. Results filed as inconclusive are left out. A call without a number means that no potency is given here. More than one record can exist for a structure, and the calls need not agree. The source made the active and inactive calls. Unless noted, calls come from the whole dose curve; as a rule, active = well fitted curve in the direction sought with a large enough effect in the repeat runs; inconclusive = weak or mixed curves; inactive = no such curve, though single readings can be large; an effect the other way counts as inactive or inconclusive.
# Columns and labels:
# [1] = target: Progesterone receptor (Homo sapiens) (UniProt P06401); assay: qHTS assay to identify small molecule antagonists of the progesterone receptor (PR) signaling pathway (AID 1346795; active = well fitted inhibition curve with a large enough effect in the signal ratio in the repeat runs, not every such curve was filed as active; the % refers to the signal ratio; note: potency is the fitted concentration of half-maximal effect)
# Progesterone receptor (Homo sapiens), sequence (P06401 whole entry, looked up): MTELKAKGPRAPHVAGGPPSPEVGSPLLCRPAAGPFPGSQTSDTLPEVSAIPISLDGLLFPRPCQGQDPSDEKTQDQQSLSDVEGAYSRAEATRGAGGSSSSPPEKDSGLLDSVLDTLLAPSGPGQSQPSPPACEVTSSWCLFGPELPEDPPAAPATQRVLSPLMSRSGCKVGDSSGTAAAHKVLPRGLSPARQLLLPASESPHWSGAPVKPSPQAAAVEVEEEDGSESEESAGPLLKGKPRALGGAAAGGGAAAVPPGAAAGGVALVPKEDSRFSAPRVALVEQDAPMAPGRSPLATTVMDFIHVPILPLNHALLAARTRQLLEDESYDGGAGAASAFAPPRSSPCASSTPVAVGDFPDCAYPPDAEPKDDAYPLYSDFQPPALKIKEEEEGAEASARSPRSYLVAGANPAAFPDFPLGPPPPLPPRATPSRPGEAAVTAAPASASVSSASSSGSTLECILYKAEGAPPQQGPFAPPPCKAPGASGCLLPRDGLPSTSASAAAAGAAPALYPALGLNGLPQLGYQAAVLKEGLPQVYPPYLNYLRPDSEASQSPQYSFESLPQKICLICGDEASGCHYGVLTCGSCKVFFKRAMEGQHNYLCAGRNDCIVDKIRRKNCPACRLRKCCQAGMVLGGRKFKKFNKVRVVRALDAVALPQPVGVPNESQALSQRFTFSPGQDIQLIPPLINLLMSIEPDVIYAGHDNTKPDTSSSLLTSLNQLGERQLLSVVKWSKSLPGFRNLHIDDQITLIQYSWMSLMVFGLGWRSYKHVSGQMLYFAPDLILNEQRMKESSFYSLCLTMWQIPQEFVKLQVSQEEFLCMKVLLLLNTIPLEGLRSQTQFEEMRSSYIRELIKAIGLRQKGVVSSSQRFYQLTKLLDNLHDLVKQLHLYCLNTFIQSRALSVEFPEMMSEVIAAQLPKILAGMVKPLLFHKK
# Procedure, shortened: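 HEK293T PR-UAS-bla reporter cells in charcoal-stripped serum (2%) received compound after a 6 hr settling period, followed by R5020 agonist at 1 nM final; 16 hr incubation preceded the FRET substrate step and fluorescence measurement.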
# [2] = qHTS assay to identify small molecule antagonists of the progesterone receptor (PR) signaling pathway - cell viability counter screen (AID 1346798); note: series mostly up to about 92 µM; nearly all actives have a fitted effect of over 50% in size
# Procedure, shortened: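 Same-well multiplex: after 16 hr at 37C with compound and R5020 stimulation, HEK293T cells carrying a UAS-bla reporter received LiveBLAzer substrate (2 hr RT), then CellTiter-Glo (30 min RT) for luminescent viability.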
# [3] = qHTS assay to identify small molecule agonists of the progesterone receptor (PR) signaling pathway - cell viability counter screen (AID 1346799; calls by dose curve; note: nearly all actives have a fitted effect of over 45% in size; note: potency is the fitted concentration of half-maximal effect)
# Procedure, shortened: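 Counter screen for cytotoxicity: compound-treated PR-UAS-bla HEK293T cells (16 hr, 37C, 5% CO2) were assayed with CellTiter-Glo, luminescence measured after 30 min at room temperature.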
# [4] = qHTS assay to identify small molecule antagonists of the TGF-beta/Smad signaling pathway - cell viability counter screen (AID 1346824); note: nearly all actives have a fitted effect of over 50% in size
# Procedure, shortened: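 SBE-bla HEK 293T cells, incubated overnight, then compound plus 0.25 ng/mL TGF-beta1 (stock added) for 5 hr at 37 C. Viability was read in the same wells by CellTiter-Glo luminescence after 30 min at room temperature.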
# [5] = qHTS assay to identify small molecule agonists of the TGF-beta/Smad signaling pathway - cell viability counter screen (AID 1346829); note: top concentration of the series differs between compounds; nearly all actives have a fitted effect of over 45% in size
# Procedure, shortened: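 Cytotoxicity counter screen: CellTiter-Glo luminescence (30 min, room temperature) measured in the SBE-bla HEK 293T reporter wells after 5 hr compound treatment at 37 C and the 2 hr substrate step.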
# [6] = qHTS assay to identify small molecule agonists of the TGF-beta/Smad signaling pathway (AID 1346859; active = well fitted activation curve with a large enough effect in the signal ratio in the repeat runs, not every such curve was filed as active; the % refers to the signal ratio; note: series mostly up to about 77 µM)
# Procedure, shortened: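 Smad-responsive beta-lactamase reporter cells (HEK 293T) received compounds from DMSO stocks after overnight attachment, were incubated 5 hr, then treated 2 hr with FRET substrate before dual-emission fluorescence measurement (405 nm excitation).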
# [7] = target: Thyrotropin-releasing hormone receptor (Homo sapiens) (UniProt P34981); assay: qHTS assay to identify small molecule antagonists of the thyrotropin-releasing hormone receptor (TRHR) signaling pathway (AID 1346877; active = well fitted inhibition curve with a large enough effect in the repeat runs, not every such curve was filed as active; note: series mostly up to about 51 µM)
# Thyrotropin-releasing hormone receptor (Homo sapiens), sequence (P34981 whole entry, looked up): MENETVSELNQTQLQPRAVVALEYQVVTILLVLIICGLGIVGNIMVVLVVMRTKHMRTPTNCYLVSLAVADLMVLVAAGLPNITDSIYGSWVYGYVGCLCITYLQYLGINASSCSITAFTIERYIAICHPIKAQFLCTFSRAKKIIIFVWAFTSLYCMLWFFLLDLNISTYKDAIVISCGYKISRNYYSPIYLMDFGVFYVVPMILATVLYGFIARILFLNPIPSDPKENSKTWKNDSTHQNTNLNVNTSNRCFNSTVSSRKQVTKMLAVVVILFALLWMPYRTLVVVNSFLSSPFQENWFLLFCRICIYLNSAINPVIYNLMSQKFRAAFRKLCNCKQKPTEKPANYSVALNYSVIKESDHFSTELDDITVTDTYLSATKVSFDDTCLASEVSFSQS
# Procedure, shortened: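 Human TRHR in HEK293 cells; inhibition of the intracellular calcium rise triggered by 1 nM TRH was followed by fluorescence over 3 min. Compounds were run at 15 concentrations, three replicates each.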
# [8] = target: Thyrotropin-releasing hormone receptor (Homo sapiens) (UniProt P34981); assay: qHTS assay to identify small molecule agonists of the thyrotropin-releasing hormone receptor (TRHR) signaling pathway (AID 1346891; calls by dose curve;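 note: HEK293 cells expressing TRHR with calcium dye readout; series mostly up to about 58 µM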)
# Procedure, shortened: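 Agonist-mode calcium mobilisation screen: TRHR-transfected HEK293 cells cultured overnight (18 h), dye-loaded for 2 h at 37 °C, exposed to compounds, and monitored by fluorescence for 3 min.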
# [9] = Human pregnane X receptor (PXR) small molecule agonists, qHTS cell viability counter screen (AID 1346977); note: nearly all actives have a fitted effect of over 50% in size; note: potency is the fitted concentration of half-maximal effect
# Procedure, shortened: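 Measures live-cell protease fluorescence (CellTiter-Fluor) in PXR-Luc HepG2 cells treated 24hr with compounds at 37C. Cells had 5hr to attach before pin transfer of DMSO solutions.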
# [10] = Caspase-3/7 induction in HepG2 cells by small molecules, qHTS assay (AID 1346978); note: nearly all actives have a fitted effect of over 15% in size; note: potency is the fitted concentration of half-maximal effect
# Procedure, shortened: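 Wild-type HepG2 cells, 2,000/well, settled 5 hr at 37 C and 5% CO2, then compound-treated for 17 hr; caspase-3/7 activity read by luminescent Caspase-Glo 3/7 after 30 min at room temperature.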
# [11] = Caspase-3/7 induction in CHO-K1 cells by small molecules, qHTS cell viability counter screen (AID 1346979); note: nearly all actives have a fitted effect of over 35% in size; note: potency is the fitted concentration of half-maximal effect
# Procedure, shortened: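 In the same wells as the caspase read, viability of compound-treated wild-type CHO-K1 cells was assessed using CellTiter-Fluor, added after 16hr at 37C and measured by fluorescence following 1hr further incubation.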
# [12] = Caspase-3/7 induction in CHO-K1 cells by small molecules, qHTS assay (AID 1346980); note: nearly all actives have a fitted effect of over 15% in size
# Procedure, shortened: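 Wild-type CHO-K1 cells exposed to compounds for 17hr at 37 C, 5% CO2. Caspase-3/7 activity then measured by Caspase-Glo 3/7 luminescence after 30min at room temperature.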
# [13] = Caspase-3/7 induction in HepG2 cells by small molecules, qHTS cell viability counter screen (AID 1346981); note: series mostly up to about 92 µM; nearly all actives have a fitted effect of over 30% in size
# Procedure, shortened: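 The parent HepG2 line is plated at 2,000 cells per well and rested 5 hr before compound pinning from DMSO stocks. Following a 16-hr treatment at 37 C, a fluorogenic live-cell substrate (CellTiter-Fluor) reports viability after 1 hr.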
# [14] = target: Nuclear receptor subfamily 1 group I member 2 (Homo sapiens) (UniProt O75469); assay: Human pregnane X receptor (PXR) small molecule agonists, qHTS assay (AID 1346982); note: nearly all actives have a fitted effect of over 35% in size; note: potency is the fitted concentration of half-maximal effect
# Nuclear receptor subfamily 1 group I member 2 (Homo sapiens), sequence (O75469 whole entry, looked up): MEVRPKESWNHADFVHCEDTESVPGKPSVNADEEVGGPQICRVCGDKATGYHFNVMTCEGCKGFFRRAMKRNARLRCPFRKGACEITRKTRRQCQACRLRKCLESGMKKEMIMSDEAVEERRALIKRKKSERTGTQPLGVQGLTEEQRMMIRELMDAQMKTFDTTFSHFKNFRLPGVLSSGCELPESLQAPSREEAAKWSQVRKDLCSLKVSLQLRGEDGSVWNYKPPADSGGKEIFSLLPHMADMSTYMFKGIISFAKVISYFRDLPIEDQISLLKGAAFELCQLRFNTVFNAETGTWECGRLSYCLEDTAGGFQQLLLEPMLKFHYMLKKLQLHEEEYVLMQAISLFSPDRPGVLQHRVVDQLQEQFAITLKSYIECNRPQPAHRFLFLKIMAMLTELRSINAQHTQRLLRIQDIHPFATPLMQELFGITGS
# Procedure, shortened: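 After plating in 5% charcoal-stripped FBS and a 5 hr rest, PXR-Luc HepG2 cells received compounds in DMSO. Following 24 hr at 37 C, ONE-Glo was added and light output read.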
# [15] = target: Nuclear receptor subfamily 1 group I member 2 (Rattus norvegicus) (UniProt Q9R1A7); assay: Rat pregnane X receptor (rPXR) activation by small molecules, qHTS assay (AID 1346983); details: rPXR luciferase reporter cells, One-Glo luminescence, 24 h; max activation: stronger effect = higher value; note: nearly all actives have a fitted effect of over 20% in size
# Nuclear receptor subfamily 1 group I member 2 (Rattus norvegicus), sequence (Q9R1A7 whole entry, looked up): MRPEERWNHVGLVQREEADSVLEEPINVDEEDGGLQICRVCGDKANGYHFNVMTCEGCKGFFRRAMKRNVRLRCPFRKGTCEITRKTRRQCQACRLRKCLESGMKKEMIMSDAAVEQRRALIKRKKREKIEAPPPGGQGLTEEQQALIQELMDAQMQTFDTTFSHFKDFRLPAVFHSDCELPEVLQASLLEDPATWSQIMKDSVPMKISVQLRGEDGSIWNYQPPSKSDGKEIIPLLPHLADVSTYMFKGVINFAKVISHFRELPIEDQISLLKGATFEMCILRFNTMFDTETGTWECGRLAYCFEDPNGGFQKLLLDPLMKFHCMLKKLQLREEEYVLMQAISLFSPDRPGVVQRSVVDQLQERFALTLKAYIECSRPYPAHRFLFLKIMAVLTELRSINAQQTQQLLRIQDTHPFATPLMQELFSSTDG
# Procedure, shortened: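 Cell-based rPXR activation assay: rPXR cells, 2,000 per well, rested 5hr at 37 C, then exposed to compounds in DMSO for 24 hr at 37 C. Luciferase activity read by One-Glo luminescence after 30 min at room temperature.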
# [16] = target: Nuclear receptor subfamily 1 group I member 2 (Homo sapiens) (UniProt O75469); assay: Human pregnane X receptor (PXR) activation by small molecules, qHTS assay (AID 1346985); note: nearly all actives have a fitted effect of over 40% in size
# Procedure, shortened: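 DPX-2 cells (HepG2 co-transfected with a PXR response element and a CYP3A4-promoter luciferase construct) were seeded at 2,000 per well, rested 5 hr at 37C, then exposed to DMSO-dissolved compounds for 24 hr. Activation was read as luciferase luminescence.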
# [17] = target: Cytochrome P450 2D6 (Homo sapiens) (UniProt P10635); assay: Cytochrome P450 Family 2 Subfamily D Member 6 (CYP2D6) small molecule antagonists: luciferase reporter qHTS assay (AID 1671196); note: nearly all actives have a fitted effect of over 50% in size; note: potency is the fitted concentration of half-maximal effect
# Cytochrome P450 2D6 (Homo sapiens), sequence (P10635 whole entry, looked up): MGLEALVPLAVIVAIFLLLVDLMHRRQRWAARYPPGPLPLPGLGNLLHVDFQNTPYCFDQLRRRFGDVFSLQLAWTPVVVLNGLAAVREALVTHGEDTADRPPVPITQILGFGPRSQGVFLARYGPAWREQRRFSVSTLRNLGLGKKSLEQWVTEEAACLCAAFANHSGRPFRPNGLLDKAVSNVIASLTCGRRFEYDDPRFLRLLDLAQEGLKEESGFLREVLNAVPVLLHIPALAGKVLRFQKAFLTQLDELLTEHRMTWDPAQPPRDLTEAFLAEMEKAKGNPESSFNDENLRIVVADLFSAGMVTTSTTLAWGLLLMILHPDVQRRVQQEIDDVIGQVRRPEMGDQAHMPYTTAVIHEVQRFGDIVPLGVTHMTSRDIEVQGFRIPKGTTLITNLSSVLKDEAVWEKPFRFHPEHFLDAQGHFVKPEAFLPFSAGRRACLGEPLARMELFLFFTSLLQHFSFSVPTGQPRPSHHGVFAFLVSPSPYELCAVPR
# Procedure, shortened: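 Quantitative HTS of Tox21 chemicals against CYP2D6 using a luminescent proluciferin substrate. After NADPH addition, 1 h room-temperature reaction; luminescence recorded 20 min post detection reagent.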
# [18] = target: Cytochrome P450 2C19 (Homo sapiens) (UniProt P33261); assay: Cytochrome P450 Family 2 Subfamily C Member 19 (CYP2C19) small molecule antagonists: luciferase reporter qHTS assay (AID 1671197); note: nearly all actives have a fitted effect of over 65% in size; note: potency is the fitted concentration of half-maximal effect
# Cytochrome P450 2C19 (Homo sapiens), sequence (P33261 whole entry, looked up): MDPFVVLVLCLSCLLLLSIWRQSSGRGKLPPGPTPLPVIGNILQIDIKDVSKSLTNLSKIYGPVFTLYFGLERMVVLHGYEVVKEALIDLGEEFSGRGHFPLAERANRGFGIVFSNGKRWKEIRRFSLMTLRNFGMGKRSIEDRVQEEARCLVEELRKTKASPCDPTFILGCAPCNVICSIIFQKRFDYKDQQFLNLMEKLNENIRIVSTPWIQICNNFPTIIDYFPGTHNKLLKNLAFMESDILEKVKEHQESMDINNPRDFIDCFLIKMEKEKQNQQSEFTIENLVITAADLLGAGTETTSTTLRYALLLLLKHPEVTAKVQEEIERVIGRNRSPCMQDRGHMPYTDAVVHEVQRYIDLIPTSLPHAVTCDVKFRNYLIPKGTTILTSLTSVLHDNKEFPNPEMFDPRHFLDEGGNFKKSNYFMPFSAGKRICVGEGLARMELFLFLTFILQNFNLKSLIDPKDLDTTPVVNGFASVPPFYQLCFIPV
# Procedure, shortened: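 Luminescent readout of CYP2C19 activity: luciferin product detected 20 min after adding detection reagent. Before that, compound and enzyme-substrate mix preincubated 10 min at room temperature; NADPH-regenerating system started a 1 h, 37C reaction. Ketoconazole as positive control.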
# [19] = target: Cytochrome P450 2C9 (Homo sapiens) (UniProt P11712); assay: Cytochrome P450 Family 2 Subfamily C Member 9 (CYP2C9) small molecule antagonists: luciferase reporter qHTS assay (AID 1671198); note: nearly all actives have a fitted effect of over 50% in size; note: potency is the fitted concentration of half-maximal effect
# Cytochrome P450 2C9 (Homo sapiens), sequence (P11712 whole entry, looked up): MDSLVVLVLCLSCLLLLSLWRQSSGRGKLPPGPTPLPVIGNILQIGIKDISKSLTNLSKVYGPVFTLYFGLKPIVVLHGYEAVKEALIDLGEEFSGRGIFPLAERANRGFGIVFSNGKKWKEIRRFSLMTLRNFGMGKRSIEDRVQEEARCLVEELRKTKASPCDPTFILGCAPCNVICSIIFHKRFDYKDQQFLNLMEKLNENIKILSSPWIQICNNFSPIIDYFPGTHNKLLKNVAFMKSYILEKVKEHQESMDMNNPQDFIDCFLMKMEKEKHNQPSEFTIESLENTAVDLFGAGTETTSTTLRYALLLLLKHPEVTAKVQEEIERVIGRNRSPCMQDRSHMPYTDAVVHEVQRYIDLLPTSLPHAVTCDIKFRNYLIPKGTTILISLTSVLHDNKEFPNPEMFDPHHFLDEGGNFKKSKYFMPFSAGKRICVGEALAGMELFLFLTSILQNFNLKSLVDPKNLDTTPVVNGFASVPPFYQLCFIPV
# Procedure, shortened: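 P450-Glo proluciferin substrate with CYP2C9 enzyme; 10 min RT preincubation, then NADPH regeneration 1 h at 37C; luciferin detection reagent 20 min RT, luminescence in relative luminescence units.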
# [20] = target: Progesterone receptor (Homo sapiens) (UniProt P06401); assay: qHTS assay to identify small molecule agonists of the progesterone receptor (PR) signaling pathway (AID 1346784; calls by dose curve; note: nearly all actives have a fitted effect of over 30% in size; note: potency is the fitted concentration of half-maximal effect)
# Procedure, shortened: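 Agonist mode, quantitative HTS format in a HEK 293T line expressing a UAS-controlled beta-lactamase reporter; 16 hr compound exposure at 37C in 2% charcoal-stripped FBS, then LiveBLAzer B/G FRET fluorescence.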
SMILES,Potency [1],Potency [2],Potency [3],Potency [4],Potency [5],outcome [6],outcome [7],Potency [8],Potency [9],Potency [10],Potency [11],outcome [12],Potency [13],Potency [14],max activation [15],Potency [16],Potency [17],Potency [18],Potency [19],Potency [20]
CCCCCCCCOc1ccc(C(=O)c2ccccc2)c(O)c1,inactive,inactive,inactive,inactive,inactive,inactive,inactive,inactive,inactive,inactive,inactive,inactive,inactive,inactive,-2.91% (inactive),inactive,inactive,inactive and 35.6 µM (active),12.6 µM (active),–
CCCCCCCC(=O)OCC(O)CO (stereo not drawn),inactive,inactive,inactive,inactive,inactive,inactive,inactive,inactive,inactive,inactive,inactive,inactive,inactive,inactive,-5.07% (inactive),inactive,39.9 µM (active),79.6 µM (active),inactive,–
O=C1OC(c2ccc(O)cc2)(c2ccc(O)cc2)c2ccccc21,24.3 µM (active),inactive,–,inactive,inactive,inactive,–,–,50.1 µM (active) and inactive,inactive,30.4 µM (active) and inactive,inactive,inactive,48.2 µM (active) and 27.3 µM (active) and 23.7 µM (active),–,–,71 µM (active) and inactive,28.1 µM (active) and 17.8 µM (active) and 11 µM (active),19.9 µM (active) and 20 µM (active) and 12.3 µM (active),inactive
NCCNc1cccc2ccccc12,inactive,–,inactive,inactive,inactive,inactive,inactive,inactive,50.1 µM (active) and inactive,inactive,66.9 µM (active) and inactive,inactive,inactive,inactive,-4.28% (inactive),inactive,5.02 µM (active) and 9.79 µM (active) and 12.3 µM (active),31.7 µM (active) and 21.9 µM (active) and 12.3 µM (active),20 µM (active) and 31 µM (active) and 27.5 µM (active),inactive
Oc1cccc(O)c1,inactive,inactive,inactive,inactive,inactive,inactive,–,–,inactive,42 µM (active) and inactive,inactive,inactive,inactive,47.1 µM (active) and inactive,-3.43% (inactive),inactive,inactive,inactive,inactive,inactive
O=C(O)Cc1cccc2ccccc12,inactive,–,inactive and 21.7 µM (active),inactive,inactive,inactive,inactive,inactive,inactive,inactive,–,inactive,inactive,inactive,-6.88% (inactive),inactive,inactive and 6.33 µM (active),inactive,inactive,inactive and 1.37 µM (active)
NC(=O)c1ccc([N+](=O)[O-])cc1Cl,inactive,inactive,inactive,inactive,inactive,inactive,inactive,inactive,inactive,inactive,inactive,inactive,inactive,inactive,2.53% (inactive),inactive,inactive,inactive,71 µM (active) and inactive,–
CCCCCCCCCCCCCC(=O)OC(C)C,inactive,inactive,inactive,inactive,inactive,inactive,–,–,inactive,inactive,inactive,inactive,inactive,inactive,-1.74% (inactive),inactive,inactive,inactive,inactive,inactive
NC(=O)NO,inactive,inactive,inactive,inactive,inactive,inactive,inactive,inactive,inactive,inactive,inactive,inactive,inactive,–,–,–,–,–,–,–
